Screens (PubChem)
ALDH1A1 block – blocks purified human ALDH1A1 activity. 220,000 compounds, 7.3% hits. AID 1030. P00352. Purified ALDH1A1, NADH fluorescence, propionaldehyde substrate. Potency, µM (doses to about 75.3 µM), hits mostly inhibitors; active means well fitted inhibition curve with a large enough effect, not every such curve was filed as active; inconclusive means small, poorly fitted or top-dose-only effect, or another doubt; inactive means no such curve, though single readings can be large or run the other way
HTT ATP protect – Huntington cell model cytoprotection by ATP luminescence | PC12 HTT-Q103 induced, cytoprotection, ATP luminescence, 40 h | Potency, µM (highest dose often 56.4 µM), most hits filed as activators | 230,000 compounds, 0.14% hits | AID 1471; further: nearly all actives have a fitted effect of over 45% in size
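Quantitative HTS on tebufenozide-induced (100 nM) PC12 cells expressing HTTQ103 exon 1–GFP; compounds tested as a concentration series; survival measured via cellular ATP.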
LMNA splice mod – modulators of lamin A splicing; Potency, µM (titrated, usually from 46.1 µM), usual class: inhibitors; 200,000 compounds, 0.01% hits; HeLa LMNA splicing GFP/RFP minigene ratio, 48 h; active means well fitted inhibition curve with a large enough effect in the signal ratio, with a control signal flat, not every such curve was filed as active; inconclusive means small, poorly fitted or top-dose-only effect, or effect the other way, or a change in a side signal; the % refers to the signal ratio
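Read-out is the ratio of GFP to DsRed2 object intensity, acquired by 488 nm laser-scanning cytometry on HeLa lamin A-EGFP minigene reporter cells. Compound incubation 48 hrs at 37 °C in Opti-MEM with 2% FBS; DMSO 0.5% final.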
Luc counter – counter-screen: inhibitors of Kinase-Glo firefly luciferase; Kinase-Glo luciferase, ATP luminescence, 8 min; Q27757; Potency, µM (titrated, usually from 38.3 µM), actives largely listed as inhibitors; 200,000 compounds, 0.28% hits; further: nearly all actives have a fitted effect of over 60% in size
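Substrate mix (final 50 mM imidazole pH 7.2, 50 mM KCl, 7 mM MgCl2, 10 uM ATP, 0.01% Tween 20, 0.05% BSA) plus pin-tool compound, then Kinase-Glo detection mix; 8 min ambient, luminescence read.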
HPGD block – inhibitors of human 15-hydroxyprostaglandin dehydrogenase (HPGD). purified HPGD, NADH fluorescence kinetic, PGE2 substrate. Potency, µM, hits mostly inhibitors. 150,000 compounds, 4.3% hits. AID 894; active means well fitted inhibition curve with a large enough effect, not every such curve was filed as active; inconclusive means small, poorly fitted or top-dose-only effect, or another doubt; inactive means no such curve, though single readings can be large or run the other way
Target sequence (P15428 whole entry, looked up): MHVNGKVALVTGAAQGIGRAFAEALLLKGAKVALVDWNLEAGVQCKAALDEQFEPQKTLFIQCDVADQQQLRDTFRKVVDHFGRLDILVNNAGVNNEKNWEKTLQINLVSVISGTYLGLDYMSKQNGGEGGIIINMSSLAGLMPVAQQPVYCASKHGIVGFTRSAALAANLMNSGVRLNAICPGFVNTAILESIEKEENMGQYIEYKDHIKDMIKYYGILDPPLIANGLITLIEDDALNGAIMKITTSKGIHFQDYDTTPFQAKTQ
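20 nM HPGD preincubated 15 min at room temperature with compound in 50 mM Tris-HCl pH 8, 0.01% Tween 20. Started with 1 mM NAD+ and 30 uM prostaglandin E2; NADH fluorescence (360/450 nm) read 5 times over 30-s intervals, last minus first.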
HTT aggregate – mutant huntingtin aggregation inhibition; PC12 HttQ103-GFP aggregates, Acumen cytometry, 40 h; 220,000 compounds, 1.1% hits; AID 1688; Potency, µM (doses to about 46.1 µM), usual class: inhibitors; further: nearly all actives have a fitted effect of over 60% in size
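Read-out: GFP aggregate count by laser scanning cytometer (488 nm excitation, 500-530 nm emission, 1–25 µm objects >6 SD above background). Cells: PC12, inducible HTTex1-Q103-GFP, 100 nM tebufenozide; compounds titrated.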
Hits are given with their value; [ ] = dose if it differs, or a comment. A selection: hits, their analogues and other compounds. The true share with any hit is near 9%. Unless noted, the call rests on the fitted dose curve; in most records, active means well fitted curve in the direction sought with a large enough effect; inconclusive means small, poorly fitted or top-dose-only effect, or another doubt; inactive means no such curve, though single readings can be large; an effect the other way counts as inactive or inconclusive.

Screening O=C(c1cccc(F)c1)N1CCC[C@@]2(CCN(c3ccccc3)C2)C1 returned ALDH1A1 block 1.1µM, HTT ATP protect inactive, Luc counter inactive and HPGD block 7.9µM.
For CC(=O)Nc1ccc(C(=O)N/C(=C/c2ccccc2)C(=O)Nc2cccc(C(=O)O)c2)cc1 the results were ALDH1A1 block inactive, HTT ATP protect inactive[10 µM], LMNA splice mod inactive, Luc counter inactive and HTT aggregate inactive[9.22 µM].
`Cn1nc([N+](=O)[O-])c(C(C#N)c2nc3ccccc3n2C)c(Cl)c1=O` (configuration not stated) gave ALDH1A1 block inactive, HTT ATP protect inactive[10 µM], LMNA splice mod inconclusive, Luc counter inactive, HPGD block inactive and HTT aggregate inactive.
Screening Nc1nc(=S)c2[nH]cnc2[nH]1 returned ALDH1A1 block inconclusive, HTT ATP protect inactive, Luc counter inactive and HPGD block 35µM.
`CC1(c2ccccc2)CC(C)(C)n2c(O)c(C3=NC(=S)NC3=O)c3cccc1c32` (configuration not stated) gave HTT ATP protect inactive[10 µM] and HTT aggregate inactive[9.22 µM].
For O=C1c2ccccc2C(=O)C1(O)O the results were ALDH1A1 block 1.19µM, HTT ATP protect inactive and HPGD block inactive.
`CCc1cccc(C)c1NC(=O)c1cc(C)oc1C` gave ALDH1A1 block inactive, HTT ATP protect inactive[0.074 µM], LMNA splice mod inactive, Luc counter inactive, HPGD block inactive and HTT aggregate 1.3µM.
For Cc1cccc2cc(C(c3nnnn3CC3CCCO3)N3CCCc4ccccc43)c(=O)[nH]c12 (configuration not stated) the results were ALDH1A1 block 1.1µM, HTT ATP protect inactive, LMNA splice mod inactive, Luc counter inactive, HPGD block inactive and HTT aggregate inactive.
Screening Cn1c(CCNC(=O)c2ccc(F)cc2)nc2ccccc21 returned ALDH1A1 block inactive, HTT ATP protect inactive, LMNA splice mod inactive, Luc counter inactive, HPGD block inactive and HTT aggregate inactive.
For CCn1c(C2CC(=O)N(c3cc(C)cc(C)c3)C2)nc2ccccc21 (configuration not stated) the results were ALDH1A1 block inactive, HTT ATP protect inactive, LMNA splice mod inactive, Luc counter inactive, HPGD block inactive and HTT aggregate inactive.
Screening CN(C)S(=O)(=O)c1cc(NC(=O)CN2CCOCC2)ccc1Cl returned ALDH1A1 block inactive, HTT ATP protect inactive, LMNA splice mod inconclusive, Luc counter inactive and HTT aggregate inactive.
Screening CC(C)(C)NS(=O)(=O)c1ccc(CCC(=O)NCc2cccnc2)cc1 returned ALDH1A1 block inconclusive, HTT ATP protect inactive, LMNA splice mod inactive, Luc counter inactive, HPGD block inactive and HTT aggregate inactive.
`Cc1cccc(N2CCN(C(=O)CC(NC(=O)c3ccccc3)c3ccccc3)CC2C)c1` (configuration not stated) gave ALDH1A1 block inactive, HTT ATP protect inactive[10 µM], LMNA splice mod inconclusive, Luc counter inactive, HPGD block inactive and HTT aggregate inactive.
Screening CC1CCN(C(=O)CCCOc2cc(=O)n(C)c3ccccc23)CC1 returned ALDH1A1 block inconclusive, HTT ATP protect inactive, LMNA splice mod inactive, Luc counter inactive, HPGD block 7.94µM and HTT aggregate inactive.
O=C(NCCc1ccccn1)c1cccc(S(=O)(=O)N2CCCCCC2)c1 was read as ALDH1A1 block inactive, HTT ATP protect inactive, LMNA splice mod inactive, Luc counter inactive, HPGD block inactive and HTT aggregate inactive.
Screening Cc1ccc(NC(=S)Nc2cccc3cnccc23)c(C)c1 returned ALDH1A1 block 18µM, HTT ATP protect inactive, LMNA splice mod inconclusive, Luc counter inactive and HTT aggregate inactive.
`CC(=O)Nc1sc2c(c1C#N)CCCCC2` gave ALDH1A1 block inconclusive, HTT ATP protect inactive[10 µM], LMNA splice mod inactive, Luc counter inactive, HPGD block inactive and HTT aggregate inconclusive.
For COc1cc(NC(=S)NCc2ccco2)cc(OC)c1 the results were ALDH1A1 block inconclusive, HTT ATP protect inactive[10 µM], LMNA splice mod inactive, Luc counter inactive, HPGD block inconclusive and HTT aggregate inactive.
O=C(COc1cccnc1[N+](=O)[O-])c1ccc(Cl)s1 was read as ALDH1A1 block 0.708µM, HTT ATP protect inactive[10 µM] and HTT aggregate inactive[9.22 µM].
`COc1cccc(/C=C2\N=C(SC)SC2=O)c1OC` gave ALDH1A1 block 31.6µM, HTT ATP protect inactive, LMNA splice mod inactive, Luc counter inactive, HPGD block 25.1µM and HTT aggregate inactive.
Screening COc1ccc(COC(=O)c2ccc3c(=O)n4c(nc3c2)CCC4)cc1F returned ALDH1A1 block inactive, HTT ATP protect inactive[10 µM] and HTT aggregate inactive[9.22 µM].
Screening CC(C)(C)NC(=O)C(c1ccncc1)N(C(=O)Cn1nnc(-c2ccc(F)cc2)n1)c1ccc(F)cc1 (configuration not stated) returned ALDH1A1 block inactive, HTT ATP protect inconclusive, LMNA splice mod inactive, Luc counter inactive and HTT aggregate inactive[9.22 µM].
For CCN1CCN(Cc2c(O)c(Cl)cc3c(C)cc(=O)oc23)CC1 the results were ALDH1A1 block inconclusive, HTT ATP protect inactive[10 µM], LMNA splice mod inactive, Luc counter inactive, HPGD block inconclusive and HTT aggregate inactive.
COc1ccc(/C=C2/N=C(SC3CCOC3=O)N(c3cccc(OC)c3)C2=O)cc1 (configuration not stated) was read as ALDH1A1 block 3.5µM, HTT ATP protect inactive[10 µM], LMNA splice mod inactive and HTT aggregate inactive.
`O=c1cc(CSc2ccc(Cl)cc2)nc(N2CCCCC2)[nH]1` gave ALDH1A1 block inactive, HTT ATP protect inactive, LMNA splice mod inconclusive and HTT aggregate inactive.
For Cc1ccc(N2C(=O)CN(Cc3cccs3)C2=S)cc1C the results were ALDH1A1 block inactive, HTT ATP protect inactive, LMNA splice mod inactive, Luc counter inactive and HTT aggregate inactive.
Screening CC1=NN(c2ccc(Cl)cc2)C(=O)C1C(c1cccc(O)c1)c1c(C)[nH]n(-c2ccc(Cl)cc2)c1=O (configuration not stated) returned ALDH1A1 block 4µM, HTT ATP protect inactive[10 µM], LMNA splice mod inconclusive, Luc counter inactive, HPGD block 25µM and HTT aggregate 13µM.
`COc1cc(SC)ccc1C(=O)NC1CCCCC1` gave ALDH1A1 block inconclusive, HTT ATP protect inactive[10 µM], LMNA splice mod inactive, Luc counter inactive, HPGD block 22µM and HTT aggregate inactive.
For CCNC(=O)[C@@H]1CCCN1C(=O)[C@H](CCCN=C(N)N)NC(=O)[C@H](CC(C)C)NC(=O)[C@@H](Cc1c[nH]c2ccccc12)NC(=O)[C@H](Cc1ccc(O)cc1)NC(=O)[C@H](CO)NC(=O)[C@H](Cc1c[nH]c2ccccc12)NC(=O)[C@H](Cc1cnc[nH]1)NC(=O)[C@@H]1CCC(=O)N1 the results were HTT ATP protect inactive and HTT aggregate 7.94µM.
`O=C1CCCN1CCC1CCN(C2CC(=O)N(c3ccc(F)cc3)C2=O)CC1` (configuration not stated) gave ALDH1A1 block 12.6µM, HTT ATP protect inactive, LMNA splice mod inactive, Luc counter inactive, HPGD block inactive and HTT aggregate inactive.
Screening C[C@@H]1Oc2ccccc2C=C1/C=C/C(=O)O returned ALDH1A1 block inconclusive, HTT ATP protect inconclusive, Luc counter inactive and HPGD block inconclusive.
